Screening data deposited in PubChem BioAssay by several laboratories.
HSP90 refold inh – inhibitors of HSP90 luciferase refolding in rabbit reticulocyte lysate; luciferase refolding luminescence, 3 h; inhibition, % at 5.6 µM; 290,000 compounds, 0.91% hits; AID 1789;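 active means inhibition above the screen-wide mean plus 3 SD, computed separately per campaign, cut at about 16% in these data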;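 further: inhibitors lower the luminescence because luciferase stays unfolded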
LMP1 NFkB inh – inhibitors of Epstein-Barr LMP1-induced NF-kappaB reporter. LMP1-induced NF-kappaB luciferase reporter cells, luminescence. inhibition, % at 12.5 µM. 350,000 compounds, 0.69% hits; in the data active means inhibition above about 41%; inconclusive means no clear call, values can overlap the other calls
HSF1 activator – increases HSF-1 driven luciferase reporter signal; activation, % at 9 µM; AID 504408; NIH3T3-HGL HSF-1 luciferase reporter, MG132, 8 h; 100% = twice DMSO control signal; 300,000 compounds, 1.7% hits;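 active means mean replicate activation of at least 50% with a set share of replicates each reaching 50%; inconclusive means only one of those two conditions met; inactive means mean below 50% and too few replicates reaching it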
TROY signal inh – blocks TROY-dependent signaling in reporter cells; 360,000 compounds, 0.98% hits; inhibition, % at 10 µM; Q293 LMP1-TROYcd NF-kB luciferase reporter, 4 h;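 active means compounds whose plate-normalised and pattern-corrected inhibition of the luciferase reporter signal at the single screening dose is 50% or more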
HSF1 inh – HSF1 inhibition; 300,000 compounds, 0.77% hits; activity change, negative = inhibition, % at 7.5 µM (by protocol); AID 2098; NIH3T3-HGL HSE-luciferase, MG132-induced, luminescence 8 h; stronger effect = lower value;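 active means more than half of replicate wells show activity change below -50%, luminescence cut by over half; inconclusive means some wells, but at most half, below -50%; inactive means no replicate well below -50%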;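 further: luciferase reports HSF-1 transcriptional activity via heat shock element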
TWEAK Fn14 block – blocks TWEAK-Fn14 interaction in a reporter cell assay | 360,000 compounds, 2% hits | TWEAK-stimulated Fn14 reporter cells, luciferase luminescence, 8 h | inhibition, % at 10 µM; in the data active means inhibition above about 50%
HSP90 inh confirm – confirmation of HSP90 inhibitors. shares compounds with HSP90 refold inh. AID 1846. 2,300 compounds, 64% hits. rabbit reticulocyte lysate, luciferase refolding luminescence, 3 h. inhibition, % at 5.9 µM; in the data active means inhibition above about 18%
FLuc counter – blocks native firefly luciferase in HSP90 counter-screen; AID 1847; 2,300 compounds, 48% hits; inhibition, % at 5.9 µM; purified native firefly luciferase, luminescence; shares compounds with HSP90 refold inh;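 active means inhibition above the mean inhibition of all tested sample wells plus 3 SD, cut at about 10% in these data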
Target sequence (P08659 whole entry, looked up): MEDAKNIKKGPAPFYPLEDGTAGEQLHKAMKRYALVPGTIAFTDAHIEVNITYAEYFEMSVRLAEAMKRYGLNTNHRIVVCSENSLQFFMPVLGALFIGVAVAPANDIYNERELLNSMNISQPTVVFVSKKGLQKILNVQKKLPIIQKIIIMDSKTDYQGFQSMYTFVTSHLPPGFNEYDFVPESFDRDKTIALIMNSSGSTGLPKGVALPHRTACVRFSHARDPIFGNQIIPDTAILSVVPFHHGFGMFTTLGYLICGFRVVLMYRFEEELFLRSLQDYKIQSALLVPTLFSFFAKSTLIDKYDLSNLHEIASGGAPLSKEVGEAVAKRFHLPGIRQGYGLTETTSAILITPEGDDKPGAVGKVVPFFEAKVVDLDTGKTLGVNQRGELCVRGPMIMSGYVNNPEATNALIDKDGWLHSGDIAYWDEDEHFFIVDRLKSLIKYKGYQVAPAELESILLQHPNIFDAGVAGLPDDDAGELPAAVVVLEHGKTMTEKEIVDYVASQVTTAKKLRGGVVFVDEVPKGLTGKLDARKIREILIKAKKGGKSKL
Numbers stand for hits; – = inactive; ? = inconclusive; · = no result given. Compounds with a hit are over-represented: about 4.7% of the library has one in this group of screens.

SMILES	HSP90 refold inh	LMP1 NFkB inh	HSF1 activator	TROY signal inh	HSF1 inh	TWEAK Fn14 block	HSP90 inh confirm	FLuc counter
COCCNc1nc(-c2ccccc2CO)c2sc(-c3ccccc3)cc2n1	·	·	·	–	·	–	·	·
COCCNC(=O)C1(C)CCCN(C(=O)c2ccco2)C1 (stereo not given)	·	·	·	–	·	–	·	·
Oc1ccc2ccccc2c1N=Nc1ccccc1F	–	–	–	–	–	–	·	·
Clc1ccc(CSc2nc3ccncc3[nH]2)cc1	27	–	56	–	–	–	64	45
COc1ccccc1Cc1c(-c2cccc(Br)c2)nc2c(C)cc(Br)cn12	·	·	·	–	·	–	·	·
O=C(CSc1nc2ccccc2c(=O)n1NC(=O)c1ccccc1)c1ccccc1	36.5	–	–	–	–	–	–	–
Cc1nnc(N2C(=O)C(=O)/C(=C(\O)c3ccc4c(c3)CC(C)O4)C2c2ccccc2)s1 (stereo not given)	26	–	–	57	–	–	17	26
Cc1oc(-c2cccc(Cl)c2)nc1CN1CCCC(C(=O)NCc2ccco2)C1 (stereo not given)	–	–	–	–	–	–	·	·
COc1ccccc1C(=O)O/N=C(\N)c1ccccn1	28.4	–	–	54.7	–	74.3	–	–
COc1ccc(/C=C/C(=O)OCC(=O)N2CC(=O)Nc3ccccc32)cc1	–	–	–	–	–	–	·	·
Cc1[nH]c2ccccc2c1C(c1ccccn1)N1CCC(C)CC1 (stereo not given)	46	–	–	–	–	–	–	–
CC(=O)c1cccc(Nc2nc(-c3sc(N)nc3C)cs2)c1	52	–	–	–	–	–	–	–
CCCCN(C)c1c(C)nc2ccc(C(=O)NCCCn3ccnc3)cn12	·	·	·	–	·	–	·	·
Cc1ccc(-c2nn(-c3ccccc3)cc2C=C2C(=O)CC(C)(C)CC2=O)cc1	–	–	–	–	–	–	·	·
COc1ccc(C(=O)Nc2ccc3ccccc3n2)c(OC)c1OC	41	–	–	72	–	88	68	65
CCOC(=O)CON1C(=O)c2ccccc2C1=O	26	–	–	–	–	–	–	–
Clc1ccc(-c2cn3cc(Cl)ccc3n2)cc1	32	–	–	–	–	75	55	54
CCC(=O)Nc1c(S(=O)(=O)c2ccc(C)cc2)c2nc3ccccc3nc2n1C(C)c1ccccc1 (stereo not given)	–	–	–	–	–	–	·	·
CC(=O)n1c2c(c3ccccc31)OC(N)=C(C#N)C2c1ccc(C(C)C)cc1 (stereo not given)	19.6	–	·	79.1	·	89.3	–	23.7
CC1Cc2cc(/C(O)=C3/C(=O)C(=O)N(CCN4CCOCC4)C3c3cccc(O)c3)ccc2O1 (stereo not given)	18	–	–	–	–	–	18	–
COCCn1c(C)cc(C(=O)COC(=O)C23CC4CC(CC(O)(C4)C2)C3)c1C	34.9	41.7	–	65.0	–	76.0	46.2	33.3
CCCCNC(=O)c1c(N)[nH]c(C(=O)c2ccccc2)c1-c1ccccn1	·	·	·	–	·	–	·	·
Cc1cccc(-c2cc3nc(C)c(C)c(NCCCn4ccnc4)n3n2)c1	19	–	–	–	–	–	–	–
N#Cc1cc2ccccc2nc1N	20.0	–	–	–	–	–	–	–
O=C(CN1c2cccc3cccc(c23)S1(=O)=O)NCc1ccccc1Cl	·	–	·	–	·	–	·	·
O=C(Nc1nc2ccccc2[nH]1)NC1CCCCC1	22.9	–	–	–	–	–	24.1	–
O=C(c1cc(-c2ccccc2Cl)on1)N1CCCC1	51	–	–	–	–	70	55	49
CNc1ccc(-c2ccccc2OC)cn1	·	·	·	–	·	–	·	·
CC1(C)Cc2ccccc2C2=NNC(=O)C2=N1	17.2	–	–	–	–	–	33.6	–
